Our source for the composite z-score and z-score values is PubChem BioAssay.

Activity calls are given as the source filed them.

Assay [1] relates to PRMT1 (protein arginine N-methyltransferase 1). Nature of the assay: PRMT1 binders on small-molecule microarrays, primary screen, biochemical, small-molecule microarray, 635 nm fluorescence (AID 1088).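 Also: binding of Prmt1 protein to compounds spotted on small-molecule microarray slides.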 The following applies: small-molecule microarray binding, higher = more signal.
Assay [2] in a line: yeast growth modulation, basal conditions, primary screen, YJM789 clinical isolate, OD600, 24 h (AID 1089).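 Also: growth of clinical yeast isolate S. cerevisiae YJM 789 seeded 1000 cells per well; test concentration not given here.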 The following applies: S. cerevisiae YJM789 growth, higher = more signal, called active from +8 up or from −8 down.
Assay [3] in a line: fission yeast growth modulation, primary screen, strain 972, OD600, 24 h, no modulator (AID 1090).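 Also: basal condition with compound alone and no growth modifier present; test concentration not given here.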 The following applies: S. pombe 972 growth, higher = more signal, called active from +8 up or from −8 down.
A short description of assay [4]: S. cerevisiae growth modulation with rapamycin, primary screen, strain BY4716, OD600, 96 h (AID 1091). Also: test concentration not given here. The following applies: higher = more signal, called active from +8 up or from −8 down.
Assay [5] deals with Torsin-1A-interacting protein 2 (Homo sapiens) (UniProt Q8NFQ8). The assay can be described thus: LULL1 binders on small-molecule microarray, primary screen, cell lysate, human LULL1 lysate, 635/667 nm fluorescence (AID 1092).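 Also: probe is lysate of COS7 cells overexpressing human LULL1; score merges per-feature 667 nm fluorescence with signal-to-noise.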 The following applies: hLULL1 lysate binding, 635 nm fluorescence, higher = more signal.
Chain of Torsin-1A-interacting protein 2 (Homo sapiens) (Q8NFQ8 whole entry, looked up): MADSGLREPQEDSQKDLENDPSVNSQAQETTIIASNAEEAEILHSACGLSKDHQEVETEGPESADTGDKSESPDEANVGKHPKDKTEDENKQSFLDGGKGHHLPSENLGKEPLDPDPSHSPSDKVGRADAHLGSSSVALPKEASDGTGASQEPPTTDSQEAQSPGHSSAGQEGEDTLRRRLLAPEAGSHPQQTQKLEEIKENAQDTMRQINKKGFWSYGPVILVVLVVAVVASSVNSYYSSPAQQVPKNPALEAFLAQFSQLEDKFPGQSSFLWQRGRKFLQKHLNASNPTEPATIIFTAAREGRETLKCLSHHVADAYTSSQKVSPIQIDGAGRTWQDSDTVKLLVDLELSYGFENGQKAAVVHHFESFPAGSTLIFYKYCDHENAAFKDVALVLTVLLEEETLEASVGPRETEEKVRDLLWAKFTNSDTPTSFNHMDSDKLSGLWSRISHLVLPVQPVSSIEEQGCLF
The nature of assay [6]: E. coli growth modulation, two-sided OD650, primary screen, E. coli filamentation project, strain DRC41, 24 h (AID 1093).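 Also: MC1000 strain lacking acrAB efflux and sulA so SOS filamentation is blocked; test concentration not given here.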 The following applies: OD650, 24 h, higher = more signal, called active from +8 up or from −8 down.
Assay [7] can be described thus: small-molecule microarray binders of probe aLefty2, primary screen, biochemical, biotinylated probe, 635/667 nm fluorescence (AID 1094).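 Also: score merges spot fluorescence near 667 nm with spot signal-to-noise ratio.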 The following applies: higher = more signal.
The subject of assay [8] is Noggin (protein binding on small-molecule microarray). The assay can be described thus: Noggin binders on small-molecule microarray, primary screen, biochemical, 635/667 nm fluorescence (AID 1095).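 Also: score merges 667 nm feature fluorescence with signal to noise over triplicate slides.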 The following applies: 635 nm fluorescence, higher = more signal.
Assay [9] deals with Neurogenic locus notch homolog protein 3 (Homo sapiens) (UniProt Q9UM47). The assay can be described thus: NOTCH3 binders on small-molecule microarray, primary screen, biochemical, 635/667 nm fluorescence (AID 1096). The following applies: NOTCH3 binding, 635 nm fluorescence, higher = more signal.
Chain of Neurogenic locus notch homolog protein 3 (Homo sapiens) (Q9UM47 whole entry, looked up): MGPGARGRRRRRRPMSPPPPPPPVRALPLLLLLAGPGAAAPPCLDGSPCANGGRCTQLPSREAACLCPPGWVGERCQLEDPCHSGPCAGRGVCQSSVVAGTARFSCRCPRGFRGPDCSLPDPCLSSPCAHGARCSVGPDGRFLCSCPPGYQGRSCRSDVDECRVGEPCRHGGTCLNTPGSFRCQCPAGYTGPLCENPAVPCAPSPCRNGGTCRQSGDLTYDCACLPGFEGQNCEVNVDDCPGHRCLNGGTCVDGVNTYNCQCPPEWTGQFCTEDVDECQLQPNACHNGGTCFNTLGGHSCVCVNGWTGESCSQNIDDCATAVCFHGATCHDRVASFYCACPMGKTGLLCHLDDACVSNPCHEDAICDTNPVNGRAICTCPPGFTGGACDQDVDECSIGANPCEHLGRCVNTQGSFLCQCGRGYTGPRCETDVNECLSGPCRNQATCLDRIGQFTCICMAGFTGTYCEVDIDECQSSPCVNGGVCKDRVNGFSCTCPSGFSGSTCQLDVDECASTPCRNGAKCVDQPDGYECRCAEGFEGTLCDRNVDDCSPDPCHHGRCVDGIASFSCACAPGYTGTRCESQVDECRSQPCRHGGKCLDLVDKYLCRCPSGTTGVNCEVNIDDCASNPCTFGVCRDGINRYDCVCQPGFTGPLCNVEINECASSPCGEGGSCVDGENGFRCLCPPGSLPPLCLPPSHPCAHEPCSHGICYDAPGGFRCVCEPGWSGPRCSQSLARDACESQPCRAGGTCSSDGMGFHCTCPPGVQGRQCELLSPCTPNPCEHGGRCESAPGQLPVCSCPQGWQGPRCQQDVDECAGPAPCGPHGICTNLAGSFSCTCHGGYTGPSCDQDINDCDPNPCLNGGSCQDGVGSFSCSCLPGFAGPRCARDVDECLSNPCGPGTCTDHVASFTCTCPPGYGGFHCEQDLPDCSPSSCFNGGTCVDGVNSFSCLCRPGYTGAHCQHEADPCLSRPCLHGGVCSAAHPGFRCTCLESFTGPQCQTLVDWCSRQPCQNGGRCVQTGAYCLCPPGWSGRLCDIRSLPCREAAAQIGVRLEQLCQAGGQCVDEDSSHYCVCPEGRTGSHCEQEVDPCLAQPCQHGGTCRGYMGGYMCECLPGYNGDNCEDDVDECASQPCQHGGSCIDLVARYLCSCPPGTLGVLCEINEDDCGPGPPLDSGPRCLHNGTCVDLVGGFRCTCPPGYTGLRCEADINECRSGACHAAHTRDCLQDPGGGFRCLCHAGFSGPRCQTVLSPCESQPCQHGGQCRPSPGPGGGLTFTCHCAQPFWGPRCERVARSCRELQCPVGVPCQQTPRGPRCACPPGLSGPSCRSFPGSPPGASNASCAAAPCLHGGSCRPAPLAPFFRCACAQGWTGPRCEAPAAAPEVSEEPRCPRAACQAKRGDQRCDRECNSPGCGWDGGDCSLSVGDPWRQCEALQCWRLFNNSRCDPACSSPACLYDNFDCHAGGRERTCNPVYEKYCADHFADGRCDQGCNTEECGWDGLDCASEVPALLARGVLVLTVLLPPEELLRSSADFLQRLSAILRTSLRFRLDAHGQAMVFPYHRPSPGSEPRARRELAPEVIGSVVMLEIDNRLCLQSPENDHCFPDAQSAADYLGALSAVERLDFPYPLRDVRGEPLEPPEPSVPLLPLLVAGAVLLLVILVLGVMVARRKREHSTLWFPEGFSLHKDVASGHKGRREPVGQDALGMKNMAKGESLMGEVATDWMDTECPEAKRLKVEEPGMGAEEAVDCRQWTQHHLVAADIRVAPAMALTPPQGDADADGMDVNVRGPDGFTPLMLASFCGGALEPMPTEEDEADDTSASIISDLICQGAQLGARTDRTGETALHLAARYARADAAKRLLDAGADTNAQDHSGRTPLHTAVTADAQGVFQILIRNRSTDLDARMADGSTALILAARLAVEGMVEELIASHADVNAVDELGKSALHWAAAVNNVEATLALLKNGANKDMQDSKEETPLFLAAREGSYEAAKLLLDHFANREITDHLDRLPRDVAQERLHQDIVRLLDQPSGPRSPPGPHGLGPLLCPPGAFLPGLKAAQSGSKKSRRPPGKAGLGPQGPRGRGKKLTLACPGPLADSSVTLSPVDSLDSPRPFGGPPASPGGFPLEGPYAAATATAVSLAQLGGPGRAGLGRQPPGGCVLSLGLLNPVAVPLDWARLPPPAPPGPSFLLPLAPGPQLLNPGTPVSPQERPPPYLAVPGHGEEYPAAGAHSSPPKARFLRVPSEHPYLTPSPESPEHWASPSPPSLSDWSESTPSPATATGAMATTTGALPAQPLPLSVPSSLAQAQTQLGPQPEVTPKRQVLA
Assay [10] in a line: small-molecule microarray binders of probe aEGFR, primary screen, biochemical, biotinylated probe, 635/667 nm fluorescence (AID 1097).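 Also: probe is a biotinylated anti-EGFR antibody binding compounds printed on slides; score combines fluorescence near 667 nm and signal to noise of each spot.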 The following applies: higher = more signal.
For assay [11], the system named is Plasmodium falciparum Sir2 (PF13_0152, Sir2A). The assay can be described thus: pfSir2 binders on small-molecule microarrays, primary screen, biochemical, small-molecule microarray, 635 nm fluorescence (AID 1098).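 Also: score merges spot fluorescence intensity with its signal-to-noise ratio.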 The following applies: small-molecule microarray binding, fluorescence 635 nm; higher = more signal.
A short description of assay [12]: small-molecule microarray binders of probe aDKK1, primary screen, biochemical, biotinylated probe, 635/667 nm fluorescence (AID 1099).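 Also: score merges 667nm spot fluorescence with signal to noise across triplicate slides; reference of the scale not given here.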 The following applies: higher = more signal.
Assay [13] can be described thus: small-molecule microarray binders of probe aCHRDL2, primary screen, biochemical, biotinylated probe, 635/667 nm fluorescence (AID 1100). The following applies: higher = more signal.
A short description of assay [14]: splicing luciferase reporter signal modulators, primary screen, spliceosome inhibition project, cell-based, HEK293, splice +/- reporter (AID 1101).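 Also: HEK293 cells carrying a splicing-competent luciferase reporter gene; test concentration not given here.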 The following applies: luminescence, 24 h, higher = more signal, called active from +8 up or from −8 down. On the technique in general: A reporter such as luciferase makes a cellular process visible.
Assay [15] addresses Fibroblast growth factor 10 (Homo sapiens) (UniProt O15520). Nature of the assay: FGF10 binders on small-molecule microarrays, primary screen, biochemical, small-molecule microarray, 635 nm fluorescence (AID 1102). The following applies: FGF10 binding, fluorescence 635 nm, higher = more signal.
Assay [16] has as its system glycogen synthase kinase-3 (GSK3A per assay name; protocol says GSK3B). The assay can be described thus: GSK3 binders on small-molecule microarrays, primary screen, biochemical, small-molecule microarray, 635 nm fluorescence, GSK3A (AID 1103). Also: the record names both GSK3A and GSK3B. The following applies: small-molecule microarray binding, fluorescence 635 nm; higher = more signal.
In assay [17] the target is Epidermal growth factor receptor (Homo sapiens) (UniProt P00533). The assay can be described thus: EGFR binders on small-molecule microarrays, primary screen, biochemical, small-molecule microarray, 635 nm fluorescence (AID 1104).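 Also: score merges 667 nm emission intensity with spot signal to noise over triplicate slides.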 The following applies: EGFR binding, higher = more signal.
Chain of Epidermal growth factor receptor (Homo sapiens) (P00533 whole entry, looked up): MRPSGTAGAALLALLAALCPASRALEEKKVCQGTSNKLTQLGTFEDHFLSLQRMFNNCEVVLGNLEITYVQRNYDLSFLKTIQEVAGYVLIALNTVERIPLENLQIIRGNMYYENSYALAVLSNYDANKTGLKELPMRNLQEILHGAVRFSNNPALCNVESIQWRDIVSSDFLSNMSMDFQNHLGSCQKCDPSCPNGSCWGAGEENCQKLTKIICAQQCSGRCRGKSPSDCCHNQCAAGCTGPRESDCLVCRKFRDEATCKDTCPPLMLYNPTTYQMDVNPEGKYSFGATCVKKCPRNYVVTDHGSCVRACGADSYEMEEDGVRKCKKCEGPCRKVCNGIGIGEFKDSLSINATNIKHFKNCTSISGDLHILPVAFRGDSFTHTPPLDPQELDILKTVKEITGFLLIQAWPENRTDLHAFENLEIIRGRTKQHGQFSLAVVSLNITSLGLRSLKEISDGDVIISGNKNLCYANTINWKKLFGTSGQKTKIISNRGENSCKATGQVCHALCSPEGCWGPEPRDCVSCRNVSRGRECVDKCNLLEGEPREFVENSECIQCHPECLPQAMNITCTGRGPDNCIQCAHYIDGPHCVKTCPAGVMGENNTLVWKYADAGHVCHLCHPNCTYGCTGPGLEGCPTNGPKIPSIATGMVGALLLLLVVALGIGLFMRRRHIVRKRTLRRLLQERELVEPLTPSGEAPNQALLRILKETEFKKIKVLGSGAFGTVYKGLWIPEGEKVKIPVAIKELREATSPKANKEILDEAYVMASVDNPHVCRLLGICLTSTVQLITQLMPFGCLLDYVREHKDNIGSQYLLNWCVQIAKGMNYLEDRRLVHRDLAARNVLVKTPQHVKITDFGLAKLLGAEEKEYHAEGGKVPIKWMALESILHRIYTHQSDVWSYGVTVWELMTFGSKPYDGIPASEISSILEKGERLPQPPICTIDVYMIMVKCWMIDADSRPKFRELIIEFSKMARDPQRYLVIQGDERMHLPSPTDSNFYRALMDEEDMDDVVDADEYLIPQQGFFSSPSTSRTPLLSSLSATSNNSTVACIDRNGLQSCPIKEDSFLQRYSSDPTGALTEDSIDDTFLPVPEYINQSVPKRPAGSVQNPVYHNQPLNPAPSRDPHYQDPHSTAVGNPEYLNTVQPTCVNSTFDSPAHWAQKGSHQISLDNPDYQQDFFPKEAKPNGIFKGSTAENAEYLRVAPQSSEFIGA
Assay [18] has as its target Follistatin-related protein 3 (Homo sapiens) (UniProt O95633). Nature of the assay: FSTL3 binders on small-molecule microarrays, primary screen, biochemical, small-molecule microarray, 635 nm fluorescence (AID 1105).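 Also: score merges emission near 667 nm and signal to noise per printed spot across three slides.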 The following applies: FSTL3 binding, higher = more signal.
Assay [19] concerns the target Dickkopf-related protein 1 (Homo sapiens) (UniProt O94907). Nature of the assay: DKK1 binders on small-molecule microarrays, primary screen, biochemical, small-molecule microarray, 635 nm fluorescence scan (AID 1106).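 Also: score merges emission near 667 nm with signal to noise over three replicate slides.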 The following applies: DKK1 binding, higher = more signal.
The test system of assay [20] is Inhibin beta A chain (activin A). The assay can be described thus: INHBA (activin A) binders on microarrays, primary screen, biochemical, small-molecule microarray, 635 nm fluorescence scan (AID 1107).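 Also: mouse activin A protein probed at 4.33 µg/mL on printed slides; score merges bound-protein fluorescence near 667 nm with spot signal-to-noise.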 The following applies: small-molecule microarray binding, higher = more signal.

Chain of Follistatin-related protein 3 (Homo sapiens) (O95633 whole entry, looked up): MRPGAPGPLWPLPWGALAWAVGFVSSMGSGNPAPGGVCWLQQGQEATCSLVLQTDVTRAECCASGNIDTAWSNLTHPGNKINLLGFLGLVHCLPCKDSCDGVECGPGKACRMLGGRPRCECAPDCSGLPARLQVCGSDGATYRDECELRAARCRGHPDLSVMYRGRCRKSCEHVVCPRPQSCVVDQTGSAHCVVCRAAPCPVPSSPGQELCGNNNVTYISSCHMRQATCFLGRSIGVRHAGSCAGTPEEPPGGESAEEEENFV
Chain of Fibroblast growth factor 10 (Homo sapiens) (O15520 whole entry, looked up): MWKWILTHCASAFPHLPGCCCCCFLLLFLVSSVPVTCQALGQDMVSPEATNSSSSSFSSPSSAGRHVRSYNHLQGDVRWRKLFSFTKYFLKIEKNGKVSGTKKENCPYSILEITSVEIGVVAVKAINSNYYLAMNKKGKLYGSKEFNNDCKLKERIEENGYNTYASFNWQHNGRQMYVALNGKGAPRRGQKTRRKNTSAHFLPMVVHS
Chain of Dickkopf-related protein 1 (Homo sapiens) (O94907 whole entry, looked up): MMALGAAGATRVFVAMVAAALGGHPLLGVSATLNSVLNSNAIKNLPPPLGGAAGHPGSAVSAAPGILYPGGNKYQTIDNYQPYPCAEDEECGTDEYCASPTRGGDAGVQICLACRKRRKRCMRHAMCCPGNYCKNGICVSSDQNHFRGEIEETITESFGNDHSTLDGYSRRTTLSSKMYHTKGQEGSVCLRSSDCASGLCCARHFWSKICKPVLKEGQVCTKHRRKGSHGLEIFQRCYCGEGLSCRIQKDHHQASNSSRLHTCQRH

Take `CCOC(=O)[C@H](Cc1ccccc1)NC(=O)CCC1CC(OC(=O)NCCc2ccc(F)cc2)CC2(CCCC(COC(=O)NCc3ccccc3)O2)O1` (stereo not given in full): the composite z-score in [1] was 1.56; in [5] it was 0.999; in assay [7], -0.0965; in assay [8] it was 0.644; in [9], 1.04; in assay [10] it was -0.0146. Also, the composite z-score in assay [11] is 0.857; in assay [12], -0.208; in assay [13], -0.614; in assay [15], 1.16; in assay [16], 0.572; in assay [17] it was 0.33. For the same molecule, the figures for the composite z-score in assay [18], in assay [19] and in assay [20] were 0.76, 0.529 and 0.0158, respectively. Further, the z-score was -0.522 (inactive) in assay [2]; 0.653 (inactive) in [3]; 0.6 (inactive) in assay [4]; 0.413 (inactive) in assay [6]; 0.207 (inactive) in assay [14].
Regarding `COc1ccc(COC(=O)NN=C2C[C@@H](O)[C@@H](O)[C@@H]3[C@@H]4C(=O)N(c5cccc(Oc6ccccc6)c5)C(=O)[C@@H]4CC[C@@H]23)cc1`, the composite z-score was -0.184 in assay [1]; 0.624 in assay [5]; 0.162 in assay [7]; -0.516 in assay [8]; -0.732 in assay [9]; -0.0953 in [10]. The composite z-score in assay [11] was -0.0785; in assay [12] it was 0.557; in assay [13], 1.28; in [15], -0.518; in assay [16], -1.2; in [17], -0.322. Also, the composite z-score in assay [18] is -1.07; in assay [19] it was -0.89; in assay [20], 0.247. Besides, the z-score in [2] is 1.15 (inactive); in [3] it was 0.897 (inactive); in assay [4], 0.752 (inactive); in assay [6], 0.301 (inactive); in assay [14] it was -0.161 (inactive).
For `Cc1ccc(S(=O)(=O)NC(CCc2ccccc2)CC(=O)C(C)(C)C)cc1` (stereo not given), the composite z-score in assay [1] was determined as 1.09; in assay [5] it was 0.69; in [7], 0.422; in assay [8], 0.409; in [9], 1.14; in assay [10], 0.045. Besides, the composite z-score in [11] is 0.491; in assay [12], -0.32; in [13], -0.459; in assay [15], 0.465; in assay [16] it was 0.667; in assay [17], 0.589. For the same molecule, the composite z-score is 0.758 in assay [18], 0.661 in assay [19] and -0.114 in [20]. The z-score in [2] is -1.18 (inactive); in [3], -1.76 (inactive); in assay [4], 0.269 (inactive); in [6], 0.361 (inactive); in assay [14], -0.327 (inactive).
In the case of `CCOC(=O)[C@H](Cc1ccccc1)NC(=O)CCC1CC(OC(=O)NCCc2ccc(F)cc2)CC2(CCCC(COC(=O)NCCc3ccc(Cl)cc3)O2)O1` (stereo not given in full), the composite z-score in assay [1] is 1.13; in assay [5], 1.83; in [7] it was -0.174; in [8], 0.658; in assay [9], 0.924; in [10], -0.0687. The composite z-score in [11] was 0.54; in assay [12] it was -0.0724; in assay [13], -0.379; in [15] it was 0.319; in [16] it was 0.691; in assay [17], 0.401. The figures for the composite z-score in assay [18], in assay [19] and in [20] were 0.422, 0.555 and 0.018, respectively. Further, the z-score was 0.154 (inactive) in [2]; 1.04 (inactive) in assay [3]; 0.851 (inactive) in [4]; 0.822 (inactive) in [6]; -0.0219 (inactive) in assay [14].
As for `CCOC(=O)[C@H](CC(C)C)NC(=O)CCC1CC(OC(=O)NCc2ccc3c(c2)OCO3)CC2(CCCC(COC(=O)NCC3CCCCC3)O2)O1` (stereo not given in full), the composite z-score in assay [1] is 1.24; in assay [5], 1.49; in [7], -0.323; in [8], 0.553; in assay [9], 1.09; in assay [10], -0.109. Besides, the composite z-score in assay [11] was 0.74; in [12], -0.209; in assay [13], -0.62; in assay [15], 0.651; in [16] it was 0.532; in assay [17], 0.379. For the same molecule, the composite z-score in assay [18] is 1.22; in [19], 0.681; in assay [20], -0.0703. Also, the z-score is 0.192 (inactive) in assay [2]; -0.0848 (inactive) in [3]; -0.113 (inactive) in assay [4]; 0.409 (inactive) in assay [6]; -0.266 (inactive) in assay [14].
